Assay results from the supplement of paper PMC11732987, “Enantioselective OTUD7B fragment discovery through chemoproteomics screening and high-throughput optimisation” (Communications Chemistry, 2025).

Experiments:
Assay in all cases: log2 ratio of Biotin-Ahx-Ub-VS probe labelling (fragment/DMSO); higher = less target engagement (more negative = stronger competition), active = hit call of the paper (q ≤ 0.05, log2 ratio ≤ -1)
Settings in all cases: compound concentration: 200 uM; treatment time: 3 h
USP34 = USP34 (UniProt Q70CQ2)
Chain of USP34 (Q70CQ2 whole entry, the tested form may be a part): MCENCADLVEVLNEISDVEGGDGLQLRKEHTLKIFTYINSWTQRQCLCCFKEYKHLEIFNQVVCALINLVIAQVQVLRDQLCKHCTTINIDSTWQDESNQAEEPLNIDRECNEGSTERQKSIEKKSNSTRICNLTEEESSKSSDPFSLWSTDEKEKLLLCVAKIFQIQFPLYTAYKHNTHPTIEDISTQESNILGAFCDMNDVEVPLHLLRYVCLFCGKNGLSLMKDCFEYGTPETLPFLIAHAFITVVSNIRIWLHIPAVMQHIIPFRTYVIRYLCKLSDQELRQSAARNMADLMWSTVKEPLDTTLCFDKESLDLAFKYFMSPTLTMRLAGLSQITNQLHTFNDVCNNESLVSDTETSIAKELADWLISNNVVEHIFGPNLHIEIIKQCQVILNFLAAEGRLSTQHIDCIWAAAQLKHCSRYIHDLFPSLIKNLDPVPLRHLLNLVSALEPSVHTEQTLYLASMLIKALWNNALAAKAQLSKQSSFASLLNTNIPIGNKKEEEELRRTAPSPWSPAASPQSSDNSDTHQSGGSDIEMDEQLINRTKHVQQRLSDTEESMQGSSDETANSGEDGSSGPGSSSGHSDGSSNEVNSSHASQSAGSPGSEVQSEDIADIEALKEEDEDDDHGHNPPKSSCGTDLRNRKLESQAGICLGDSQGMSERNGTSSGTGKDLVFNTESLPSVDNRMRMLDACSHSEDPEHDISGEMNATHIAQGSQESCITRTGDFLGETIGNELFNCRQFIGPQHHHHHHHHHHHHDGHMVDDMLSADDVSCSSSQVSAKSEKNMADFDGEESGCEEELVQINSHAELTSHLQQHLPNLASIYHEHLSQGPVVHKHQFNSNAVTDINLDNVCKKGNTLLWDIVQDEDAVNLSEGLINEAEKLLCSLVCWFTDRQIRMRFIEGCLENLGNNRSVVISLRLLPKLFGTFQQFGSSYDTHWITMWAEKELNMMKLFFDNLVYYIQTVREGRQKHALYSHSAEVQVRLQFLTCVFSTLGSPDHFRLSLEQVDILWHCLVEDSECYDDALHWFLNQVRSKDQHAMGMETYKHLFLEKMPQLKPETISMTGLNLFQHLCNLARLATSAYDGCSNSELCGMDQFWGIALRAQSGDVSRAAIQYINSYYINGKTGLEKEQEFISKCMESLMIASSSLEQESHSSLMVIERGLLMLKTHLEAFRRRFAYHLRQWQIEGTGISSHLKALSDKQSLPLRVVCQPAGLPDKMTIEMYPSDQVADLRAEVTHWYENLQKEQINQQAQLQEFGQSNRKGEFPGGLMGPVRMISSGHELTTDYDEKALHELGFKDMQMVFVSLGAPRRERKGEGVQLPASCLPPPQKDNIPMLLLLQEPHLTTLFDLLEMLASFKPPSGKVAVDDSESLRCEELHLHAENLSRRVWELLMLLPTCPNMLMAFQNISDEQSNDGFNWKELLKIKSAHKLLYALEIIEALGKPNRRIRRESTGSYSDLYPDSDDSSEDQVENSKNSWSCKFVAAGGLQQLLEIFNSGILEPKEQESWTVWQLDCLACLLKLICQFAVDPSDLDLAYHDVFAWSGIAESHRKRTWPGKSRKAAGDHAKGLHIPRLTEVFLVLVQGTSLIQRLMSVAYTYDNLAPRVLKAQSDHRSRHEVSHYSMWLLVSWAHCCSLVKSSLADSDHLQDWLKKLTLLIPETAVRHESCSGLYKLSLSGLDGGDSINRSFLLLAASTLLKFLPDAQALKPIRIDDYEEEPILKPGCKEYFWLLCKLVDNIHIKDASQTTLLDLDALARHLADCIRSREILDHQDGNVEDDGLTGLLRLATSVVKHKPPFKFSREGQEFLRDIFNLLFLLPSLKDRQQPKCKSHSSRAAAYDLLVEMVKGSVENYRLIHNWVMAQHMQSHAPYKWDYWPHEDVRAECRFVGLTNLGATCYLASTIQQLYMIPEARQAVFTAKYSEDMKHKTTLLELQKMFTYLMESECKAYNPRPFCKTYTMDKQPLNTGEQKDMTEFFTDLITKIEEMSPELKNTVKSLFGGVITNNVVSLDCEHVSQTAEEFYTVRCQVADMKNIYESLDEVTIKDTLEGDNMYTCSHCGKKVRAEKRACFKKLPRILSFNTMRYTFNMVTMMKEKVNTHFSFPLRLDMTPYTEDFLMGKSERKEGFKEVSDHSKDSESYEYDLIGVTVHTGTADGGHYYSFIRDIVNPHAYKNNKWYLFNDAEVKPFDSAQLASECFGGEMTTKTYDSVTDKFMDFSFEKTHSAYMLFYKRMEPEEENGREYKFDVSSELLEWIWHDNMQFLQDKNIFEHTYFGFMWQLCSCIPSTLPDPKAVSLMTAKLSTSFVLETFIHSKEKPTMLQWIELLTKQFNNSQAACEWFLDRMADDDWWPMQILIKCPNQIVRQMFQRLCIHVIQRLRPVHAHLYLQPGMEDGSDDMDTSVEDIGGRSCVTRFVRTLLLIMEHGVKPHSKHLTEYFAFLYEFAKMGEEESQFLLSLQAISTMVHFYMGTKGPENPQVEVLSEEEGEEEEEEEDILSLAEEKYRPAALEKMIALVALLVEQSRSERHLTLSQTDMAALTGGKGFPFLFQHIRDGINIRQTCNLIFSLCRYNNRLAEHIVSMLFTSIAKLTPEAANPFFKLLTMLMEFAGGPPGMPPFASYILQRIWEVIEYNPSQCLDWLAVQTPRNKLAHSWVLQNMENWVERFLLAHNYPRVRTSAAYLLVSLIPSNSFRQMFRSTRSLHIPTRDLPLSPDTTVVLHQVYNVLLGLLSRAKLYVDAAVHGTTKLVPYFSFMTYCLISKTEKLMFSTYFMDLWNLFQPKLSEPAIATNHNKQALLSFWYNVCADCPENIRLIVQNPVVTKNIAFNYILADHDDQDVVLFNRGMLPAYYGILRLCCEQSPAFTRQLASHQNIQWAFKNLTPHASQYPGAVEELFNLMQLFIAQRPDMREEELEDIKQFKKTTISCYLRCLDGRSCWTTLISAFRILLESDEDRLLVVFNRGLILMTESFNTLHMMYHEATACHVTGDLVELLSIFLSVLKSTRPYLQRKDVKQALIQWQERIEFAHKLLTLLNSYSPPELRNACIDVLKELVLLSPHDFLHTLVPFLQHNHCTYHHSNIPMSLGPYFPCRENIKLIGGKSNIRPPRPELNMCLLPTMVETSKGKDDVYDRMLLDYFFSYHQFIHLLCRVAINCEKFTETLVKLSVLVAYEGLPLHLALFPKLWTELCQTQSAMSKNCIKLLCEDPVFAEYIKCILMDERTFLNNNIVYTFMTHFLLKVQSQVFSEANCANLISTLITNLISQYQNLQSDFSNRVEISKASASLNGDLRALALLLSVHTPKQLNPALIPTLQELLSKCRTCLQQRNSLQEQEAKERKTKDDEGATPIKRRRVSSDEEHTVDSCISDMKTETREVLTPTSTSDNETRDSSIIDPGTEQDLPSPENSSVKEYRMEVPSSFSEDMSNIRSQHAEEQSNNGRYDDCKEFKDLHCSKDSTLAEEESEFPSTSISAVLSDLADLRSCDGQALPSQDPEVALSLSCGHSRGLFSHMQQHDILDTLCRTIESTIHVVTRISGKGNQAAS
Outline: (§1)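 Labelled DUBs were enriched with NeutrAvidin, digested with LysC and trypsin, and run by diaPASEF LC-MS/MS. The labelling used Biotin-Ahx-Ub-VS at 0.5 µM final for 1 h on HEK293T lysate (495 µg per sample) previously treated in triplicate with fragment at 200 µM or vehicle for 3 h. Values are average log2 fragment/vehicle ratios by unpaired t-test on global-median-normalised Spectronaut quantities of proteins with ≥2 unique peptides.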

USP36 = target: T1, USP36 (UniProt Q9P275)
T1 sequence (whole entry): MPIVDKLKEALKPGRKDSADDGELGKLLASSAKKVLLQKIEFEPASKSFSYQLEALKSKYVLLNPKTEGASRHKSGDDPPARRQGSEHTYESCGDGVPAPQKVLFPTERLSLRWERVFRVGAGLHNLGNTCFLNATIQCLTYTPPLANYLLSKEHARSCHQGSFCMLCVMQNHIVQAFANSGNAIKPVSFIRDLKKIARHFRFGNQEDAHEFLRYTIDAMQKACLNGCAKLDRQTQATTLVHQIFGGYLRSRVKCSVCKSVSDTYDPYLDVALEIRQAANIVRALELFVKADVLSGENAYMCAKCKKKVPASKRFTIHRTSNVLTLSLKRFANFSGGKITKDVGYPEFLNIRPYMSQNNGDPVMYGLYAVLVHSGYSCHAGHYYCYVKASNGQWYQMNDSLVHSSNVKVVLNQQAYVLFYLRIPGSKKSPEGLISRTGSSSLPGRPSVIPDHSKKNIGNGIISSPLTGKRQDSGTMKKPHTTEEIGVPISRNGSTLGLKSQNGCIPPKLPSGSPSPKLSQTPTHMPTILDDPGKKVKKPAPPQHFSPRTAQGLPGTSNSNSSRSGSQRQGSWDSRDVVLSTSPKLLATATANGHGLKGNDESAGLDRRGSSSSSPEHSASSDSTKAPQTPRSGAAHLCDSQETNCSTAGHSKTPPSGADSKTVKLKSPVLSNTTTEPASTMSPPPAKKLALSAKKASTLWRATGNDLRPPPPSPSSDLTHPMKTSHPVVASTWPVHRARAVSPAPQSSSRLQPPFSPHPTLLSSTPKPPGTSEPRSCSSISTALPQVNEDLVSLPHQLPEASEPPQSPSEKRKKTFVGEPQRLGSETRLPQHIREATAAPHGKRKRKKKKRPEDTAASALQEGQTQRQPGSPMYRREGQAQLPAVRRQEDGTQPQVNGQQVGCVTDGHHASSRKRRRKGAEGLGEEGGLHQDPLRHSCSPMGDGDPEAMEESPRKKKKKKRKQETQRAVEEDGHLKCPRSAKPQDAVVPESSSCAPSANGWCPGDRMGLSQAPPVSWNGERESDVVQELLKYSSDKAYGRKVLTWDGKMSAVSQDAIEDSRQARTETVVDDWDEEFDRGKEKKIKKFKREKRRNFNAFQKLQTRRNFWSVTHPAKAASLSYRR
Outline: as §1

USP38 = target: T2, USP38 (UniProt Q8NB14)
T2 sequence (whole entry): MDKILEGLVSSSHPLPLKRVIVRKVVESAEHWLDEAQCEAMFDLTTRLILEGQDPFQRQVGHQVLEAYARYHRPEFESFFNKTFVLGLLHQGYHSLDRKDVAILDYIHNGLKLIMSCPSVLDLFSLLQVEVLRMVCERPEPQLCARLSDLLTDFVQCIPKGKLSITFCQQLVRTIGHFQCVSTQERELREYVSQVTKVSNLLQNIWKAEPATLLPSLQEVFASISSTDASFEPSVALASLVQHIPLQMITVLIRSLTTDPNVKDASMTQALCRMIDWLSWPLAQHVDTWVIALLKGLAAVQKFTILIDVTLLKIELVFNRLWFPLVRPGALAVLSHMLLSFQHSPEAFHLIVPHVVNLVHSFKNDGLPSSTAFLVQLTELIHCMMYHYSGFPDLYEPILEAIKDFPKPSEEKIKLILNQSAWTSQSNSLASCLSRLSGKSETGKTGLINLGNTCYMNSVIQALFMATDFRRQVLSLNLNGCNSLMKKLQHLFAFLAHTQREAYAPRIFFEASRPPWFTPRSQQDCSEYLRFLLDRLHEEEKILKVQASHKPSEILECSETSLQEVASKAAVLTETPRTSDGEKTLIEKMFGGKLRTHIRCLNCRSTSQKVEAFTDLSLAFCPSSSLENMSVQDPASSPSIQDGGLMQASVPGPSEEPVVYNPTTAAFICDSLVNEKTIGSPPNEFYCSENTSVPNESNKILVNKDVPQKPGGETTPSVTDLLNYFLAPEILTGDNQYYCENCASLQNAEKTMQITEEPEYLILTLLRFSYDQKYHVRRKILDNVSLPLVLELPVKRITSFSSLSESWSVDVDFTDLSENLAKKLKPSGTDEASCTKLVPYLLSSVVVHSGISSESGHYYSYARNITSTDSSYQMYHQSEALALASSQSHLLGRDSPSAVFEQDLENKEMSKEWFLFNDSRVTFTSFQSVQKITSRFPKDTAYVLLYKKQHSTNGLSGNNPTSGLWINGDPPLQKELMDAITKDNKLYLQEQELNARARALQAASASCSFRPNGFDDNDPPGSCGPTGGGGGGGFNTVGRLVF
Outline: as §1

USP39 = target: T3, USP39 (UniProt Q53GS9)
T3 sequence (whole entry): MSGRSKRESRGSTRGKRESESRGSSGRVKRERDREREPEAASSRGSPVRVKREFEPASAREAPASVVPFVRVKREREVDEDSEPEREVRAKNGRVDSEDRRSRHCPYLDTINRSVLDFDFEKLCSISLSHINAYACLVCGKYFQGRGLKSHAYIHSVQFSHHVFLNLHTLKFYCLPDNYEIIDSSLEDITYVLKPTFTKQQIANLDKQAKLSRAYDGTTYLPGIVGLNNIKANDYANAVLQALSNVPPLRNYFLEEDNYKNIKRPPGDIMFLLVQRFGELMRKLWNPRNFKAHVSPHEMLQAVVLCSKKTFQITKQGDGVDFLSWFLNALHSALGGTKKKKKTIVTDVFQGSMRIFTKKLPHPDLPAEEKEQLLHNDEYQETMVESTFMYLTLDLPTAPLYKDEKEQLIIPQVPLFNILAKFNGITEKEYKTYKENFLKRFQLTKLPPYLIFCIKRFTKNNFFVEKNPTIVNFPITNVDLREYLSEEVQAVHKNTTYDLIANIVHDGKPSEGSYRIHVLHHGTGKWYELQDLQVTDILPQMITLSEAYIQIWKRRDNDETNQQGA
Outline: as §1

USP4 = target: T4, USP4 (UniProt Q13107)
T4 sequence (whole entry): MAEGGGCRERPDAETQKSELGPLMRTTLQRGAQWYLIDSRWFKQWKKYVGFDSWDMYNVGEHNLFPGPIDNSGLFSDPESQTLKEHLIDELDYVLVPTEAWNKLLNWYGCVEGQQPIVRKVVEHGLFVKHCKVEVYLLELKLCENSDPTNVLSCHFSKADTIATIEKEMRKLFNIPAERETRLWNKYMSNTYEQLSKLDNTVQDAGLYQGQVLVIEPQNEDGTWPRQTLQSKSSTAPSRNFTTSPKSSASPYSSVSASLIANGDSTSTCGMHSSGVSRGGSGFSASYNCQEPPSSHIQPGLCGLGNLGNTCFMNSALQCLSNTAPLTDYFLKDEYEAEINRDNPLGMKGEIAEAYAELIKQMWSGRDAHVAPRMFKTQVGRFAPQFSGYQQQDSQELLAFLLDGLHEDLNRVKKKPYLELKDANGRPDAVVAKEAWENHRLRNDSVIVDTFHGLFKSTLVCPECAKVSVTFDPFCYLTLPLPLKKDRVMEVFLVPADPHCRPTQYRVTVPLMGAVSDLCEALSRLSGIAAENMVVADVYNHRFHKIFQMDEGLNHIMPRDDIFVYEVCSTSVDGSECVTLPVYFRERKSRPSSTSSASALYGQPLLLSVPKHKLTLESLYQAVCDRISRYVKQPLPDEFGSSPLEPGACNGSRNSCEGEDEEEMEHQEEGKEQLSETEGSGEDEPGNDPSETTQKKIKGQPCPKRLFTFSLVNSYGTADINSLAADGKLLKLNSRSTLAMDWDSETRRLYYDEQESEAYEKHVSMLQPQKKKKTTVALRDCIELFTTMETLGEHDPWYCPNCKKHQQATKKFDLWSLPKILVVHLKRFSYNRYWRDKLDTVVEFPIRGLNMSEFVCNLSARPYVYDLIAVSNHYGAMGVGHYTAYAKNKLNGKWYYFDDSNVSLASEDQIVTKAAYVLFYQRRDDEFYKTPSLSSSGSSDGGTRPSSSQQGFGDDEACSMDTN
Outline: as §1

Measured: log2 ratio of Biotin-Ahx-Ub-VS probe labelling

O=C(CCl)N(C1CCCC1)C1CCS(=O)(=O)C1 (stereo not given)
inactive: USP34 -0.0865 | USP36 -0.298 | USP38 -0.0626 | USP39 0.151 | USP4 0.0894
